Results from PubChem BioAssay (EPA / NIEHS).
Values joined by “and” are separate entries in the source; they are usually repeats but may differ in a detail not shown here. Identical values can stand only once. Where a structure was tested more than once in an assay, its records may differ in their call. Active and inactive are the calls of the source. Rule for the calls: active = hit-call score of the fitted dose curve at least 0.9, where 1 is the maximum; inactive = score below 0.9.

Legend:
[1] = BSK_LPS_SRB: Viability Assessment in the BioMAP Diversity Plus: LPS Assay (AID 2283079); conditions: primary human HUVEC with PBMC;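 note: total protein by sulforhodamine B absorbance as a cytotoxicity measure; measured one day after compound addition; fitted in both directions against DMSO so loss or gain of signal counts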
In short: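 Overt cytotoxicity was gauged by sulforhodamine B total-protein staining in a primary human vascular endothelial and mononuclear cell co-culture 24 h post-dosing. Activity was fitted in both directions relative to DMSO.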

[2] = read-out: Interleukin-1 alpha (IL1a), IL1A (gene 3552); test: BSK_LPS_IL1a: BioMAP Diversity Plus: LPS Assay for Interleukin-1 alpha (IL1a) Biomarker Activity (AID 2283080); conditions: primary human HUVEC with PBMC; actives raise or lower the signal
In short: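 Measured: IL-1 alpha via ELISA at 24 h in LPS-activated human umbilical vein endothelium–PBMC co-culture. Baseline: DMSO, bidirectional fitting.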

[3] = read-out: Monocyte Chemoattractant Protein-1 (MCP1), CCL2 (gene 6347); test: BSK_LPS_MCP1: BioMAP Diversity Plus: LPS Assay for Monocyte Chemoattractant Protein-1 (MCP1) Biomarker Activity (AID 2283081); conditions: primary human HUVEC with PBMC; actives raise or lower the signal;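 for AC50: secreted MCP-1 protein quantified by ELISA in culture supernatant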
In short: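 LPS-stimulated HUVEC/PBMC co-culture; chemical, 24 h; MCP-1 by ELISA; bidirectional fit vs DMSO; cytotoxicity via SRB (0.1% stain, 10% TCA fix, 560 nm) in parallel wells.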

[4] = BSK_LPS_PGE2: BioMAP Diversity Plus: LPS Assay for Prostaglandin E2 (PGE2) Biomarker Activity (AID 2283082); conditions: primary human HUVEC with PBMC; actives raise or lower the signal;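 for AC50: secreted prostaglandin E2 measured by ELISA in LPS-stimulated co-culture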
In short: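 HUVEC plus PBMC co-culture stimulated with LPS; secreted PGE2 quantified by ELISA 24 h after chemical dosing. Activity fitted bidirectionally against DMSO as negative control and baseline; parallel SRB total-protein staining served as cytotoxicity check.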

[5] = read-out: Macrophage colony-stimulating factor (MCSF), CSF1 (gene 1435); test: BSK_LPS_MCSF: BioMAP Diversity Plus: LPS Assay for Macrophage colony-stimulating factor (MCSF) Biomarker Activity (AID 2283083); conditions: primary human HUVEC with PBMC; actives raise or lower the signal
In short: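 Compound is added to a human vascular primary co-culture of umbilical vein endothelium and blood mononuclear cells. After 24 h, M-CSF is quantified by ELISA. Signal changes are fitted in both directions against DMSO.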

[6] = read-out: Tissue Factor, F3 (gene 2152); test: BSK_LPS_TissueFactor: BioMAP Diversity Plus: LPS Assay for Tissue Factor Biomarker Activity (AID 2283084); conditions: primary human HUVEC with PBMC; actives raise or lower the signal
In short: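 In this co-culture system of umbilical vein endothelium with PBMC, stimulated with LPS, cell-surface CD142 is detected by ELISA at 24 h. Endpoint values derive from bidirectional fitting, DMSO serving as baseline.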

[7] = read-out: Tumor necrosis factor (Homo sapiens) (UniProt P01375); test: BSK_LPS_TNFa: BioMAP Diversity Plus: LPS Assay for Tumour Necrosis Factor alpha (TNFa) Biomarker Activity (AID 2283085); conditions: primary human HUVEC with PBMC; actives raise or lower the signal;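 for AC50: TNFa protein level quantified by ELISA in the co-culture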
In short: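 Human umbilical vein endothelial cells co-cultured with PBMC were exposed to test chemical and TNFa measured by ELISA 24 h after dosing. Bidirectional curve fitting was done relative to DMSO as negative control and baseline.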

[8] = read-out: Vascular cell adhesion molecule 1 (VCAM1), VCAM1 (gene 7412); test: BSK_LPS_VCAM1: BioMAP Diversity Plus: LPS Assay for Vascular cell adhesion molecule 1 (VCAM1) Biomarker Activity (AID 2283086); conditions: primary human HUVEC with PBMC; actives raise or lower the signal
In short: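 Human umbilical vein endothelial cells co-cultured with peripheral blood mononuclear cells under LPS stimulation were exposed to test chemical for 24 h. VCAM-1 levels were then measured by ELISA, with bidirectional curve fitting relative to DMSO as negative control and baseline.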

CD38, CD38 (gene 952) = test: BSK_SAg_CD38: BioMAP Diversity Plus: SAg Assay for CD38 Biomarker Activity (AID 2283087); conditions: primary human HUVEC with PBMC; actives raise or lower the signal
In short: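 Fluorescence ELISA of cell-surface CD38 served as the read-out, with either increase or decrease fitted against DMSO controls. Cells were a human umbilical vein endothelium plus PBMC co-culture under SEB/TSST-1 stimulation, measured 24 h after dosing.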

CD40, CD40 (gene 958) = test: BSK_SAg_CD40: BioMAP Diversity Plus: SAg Assay for CD40 Biomarker Activity (AID 2283088); conditions: primary human HUVEC with PBMC; actives raise or lower the signal
In short: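 Fluorescence ELISA read-out of CD40 from umbilical vein endothelium plus peripheral blood mononuclear cells, sampled 24 h after dosing. Values come from bidirectional curve fitting with DMSO as baseline.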

Tumor necrosis factor (Homo sapiens), sequence (P01375 whole entry, looked up): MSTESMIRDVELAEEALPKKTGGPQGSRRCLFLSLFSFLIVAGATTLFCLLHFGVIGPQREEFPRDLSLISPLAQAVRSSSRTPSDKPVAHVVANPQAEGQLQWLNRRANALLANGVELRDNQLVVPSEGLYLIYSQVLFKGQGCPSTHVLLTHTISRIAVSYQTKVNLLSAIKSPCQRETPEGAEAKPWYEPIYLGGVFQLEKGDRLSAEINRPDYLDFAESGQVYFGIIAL

SMILES	outcome [1]	outcome [2]	outcome [3]	outcome [4]	outcome [5]	AC50 [6]	outcome [6]	outcome [7]	outcome [8]	outcome (CD38, CD38 (gene 952))	outcome (CD40, CD40 (gene 958))	AC50 [2]	AC50 [3]	AC50 [4]	AC50 [5]	AC50 [7]	AC50 [8]	AC50 (CD38, CD38 (gene 952))	AC50 (CD40, CD40 (gene 958))	AC50 [1]
O=C(O)C(F)(OC(F)(F)C(F)(F)C(F)(F)F)C(F)(F)F (centres undefined)	inactive	inactive	inactive	inactive	inactive	1.41 µM (active)	inactive	inactive	inactive	inactive	inactive									
COP(=O)(O)OC	inactive	inactive	inactive	inactive	inactive		inactive	inactive	inactive	inactive	inactive									
CC(Cl)(Cl)C(=O)O	inactive	inactive	inactive	inactive	inactive		inactive	inactive	inactive	inactive	inactive									
CC(Cc1ccc(OCC(=O)O)cc1)NCC(O)c1csc(C(F)(F)F)n1 (centres undefined)	inactive	inactive	inactive	inactive	inactive		inactive	inactive	inactive	inactive	inactive									
C=CC(=O)OCC(F)(F)C(F)F	inactive		inactive		inactive		inactive					40 µM (active) and 35.4 µM (active)	20.8 µM (active)	39.4 µM (active) and 31.6 µM (active)	30 µM (active)	54.6 µM (active) and 54 µM (active)	38 µM (active) and 24.3 µM (active)	24.2 µM (active) and 36.9 µM (active)	37.2 µM (active) and 35.3 µM (active)	
Nc1ccc([N+](=O)[O-])cc1Cl	inactive	inactive	inactive	inactive	inactive		inactive	inactive	inactive	inactive	inactive									
CCCCC(CC)COP(=O)(Oc1ccccc1)Oc1ccccc1 (centres undefined)				inactive			inactive					20 µM (active)	7.43 µM (active)		8.19 µM (active)	20 µM (active)	13 µM (active)	20 µM (active)	20 µM (active)	20 µM (active)
CC(C)(C)c1ccccc1OP(=O)(Oc1ccccc1)Oc1ccccc1				inactive			inactive	inactive				27.3 µM (active)	20 µM (active)		20 µM (active)		20 µM (active)	30.7 µM (active)	28.3 µM (active)	20 µM (active)
ClC(Cl)=C(c1ccc(Cl)cc1)c1ccccc1Cl				inactive		20 µM (active)						26 µM (active)	29.6 µM (active)		20 µM (active)	31.7 µM (active)	32.9 µM (active)	20 µM (active)	20 µM (active)	29.6 µM (active)
COC(=O)C(F)(F)C(F)(F)OC(F)(C(F)(F)F)C(F)(F)OC(F)=C(F)F (centres undefined)	inactive	inactive	inactive	inactive	inactive		inactive	inactive	inactive	inactive	inactive							0.864 µM (active)		
CCOP(=S)(S)OCC	inactive		inactive	inactive	inactive		inactive	inactive	inactive	inactive	inactive	36.6 µM (active)								
OCC(F)(F)OC(F)(F)C(F)(F)OC(F)(F)C(F)(F)OC(F)(F)CO	inactive	inactive	inactive	inactive	inactive		inactive	inactive	inactive	inactive	inactive							24.3 µM (active)	30 µM (active)	30 µM (active)
[N-]=[N+]=[N-]	inactive	inactive	inactive	inactive	inactive		inactive	inactive	inactive	inactive	inactive									
CCOP(=S)(OCC)SCS(=O)(=O)CC	inactive	inactive	inactive	inactive	inactive		inactive	inactive	inactive	inactive	inactive									
CCC(C)(C)c1ccc(O)cc1	inactive	inactive	inactive	inactive	inactive		inactive	inactive	inactive	inactive	inactive									
FC(F)(F)C(F)(C(F)(F)F)C(F)(F)C(F)(F)CC1CO1 (centres undefined)	inactive	inactive	inactive	inactive	inactive		inactive	inactive	inactive	inactive	inactive									
CC(O)C(F)(F)C(F)(F)F (centres undefined)	inactive	inactive	inactive	inactive	inactive	5.95 µM (active)	inactive	inactive	inactive	inactive	inactive									
OCC(F)(F)OC(F)(F)C(F)(F)OC(F)(F)CO	inactive	inactive	inactive	inactive	inactive		inactive	inactive	inactive	inactive	inactive									
OCC(F)(F)OC(F)(F)C(F)(F)OC(F)(F)C(F)(F)OC(F)(F)F	inactive	inactive	inactive		inactive	49.8 µM (active)	inactive		inactive	inactive	inactive	55.1 µM (active)	52.2 µM (active)	30 µM (active) and 46.8 µM (active)		50.8 µM (active) and 53.5 µM (active)	42.8 µM (active)	48.8 µM (active)	41.6 µM (active)	
